Source: PubChem (several laboratories)
Measles CPE: protection of cells from measles virus | Measles virus-infected cells, CPE protection, absorbance | protection (pct of control), % at 4 µM | 1.5% of 140,000 active | AID 841; in the data active means protection mostly above about 24%, no sharp cut-off; inactive means mostly below about 26%
CYP2C19 act: cytochrome P450 2C19 (human) activation. activation factor at 5 µM. P33261. recombinant CYP2C19, luciferin-H EGE luminescence; active compounds read high; 0 = fully inhibited enzyme, 1 = untreated enzyme. AID 1025. 96,000 tested, under 10 active;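 active means activation factor of at least 2 at 5 µM in the primary screen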;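 further: 0 = wells with 2.5 mM tranylcypromine and 1 = vehicle-only wells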
CYP2C9 inh: human CYP2C9 inhibition; P11712; CYP2C9 Supersomes, luciferin-H conversion, luminescence; inhibition, % at 5 µM; 20% of 96,000 active; AID 777;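 active means blocking of liver enzyme CYP2C9 beyond about 50% at 5 µM, limit read from the data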
Target sequence (P11712 whole entry, looked up): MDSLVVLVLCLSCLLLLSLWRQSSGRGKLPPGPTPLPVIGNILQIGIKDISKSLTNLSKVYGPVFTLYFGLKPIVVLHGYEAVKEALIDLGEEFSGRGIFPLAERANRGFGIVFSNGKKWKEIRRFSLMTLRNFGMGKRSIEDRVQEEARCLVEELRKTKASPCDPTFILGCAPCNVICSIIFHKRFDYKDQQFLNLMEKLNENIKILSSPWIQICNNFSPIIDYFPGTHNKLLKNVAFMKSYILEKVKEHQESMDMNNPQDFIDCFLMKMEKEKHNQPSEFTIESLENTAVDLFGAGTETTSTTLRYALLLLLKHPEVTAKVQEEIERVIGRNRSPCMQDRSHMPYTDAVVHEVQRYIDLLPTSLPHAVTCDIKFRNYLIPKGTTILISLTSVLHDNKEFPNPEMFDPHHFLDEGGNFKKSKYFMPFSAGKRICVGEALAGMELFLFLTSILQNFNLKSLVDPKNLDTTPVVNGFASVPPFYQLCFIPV
CYP2C9 act: increases human cytochrome P450 2C9 activity; recombinant CYP2C9, luciferin-H conversion, luminescence; active compounds read high; factor 1 = untreated enzyme, 0 = blocked; 1.4% of 96,000 active; AID 1024; activation factor at 5 µM; P11712;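 active means activation factor of 2 or more for CYP2C9 at a 5 µM dose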;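 further: 0 = sulfaphenazole-blocked wells and 1 = vehicle-only wells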
CYP2C19 inhib: blocks human cytochrome P450 2C19; CYP2C19 Supersomes, luciferin-H EGE luminescence, 30 min; P33261; inhibition, % at 5 µM; 21% of 96,000 active;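 active means CYP2C19 inhibition above a set limit at 5 µM in the primary screen, cut at about 50% in these data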;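 further: plate controls were negative control wells for no effect and 2.5 mM tranylcypromine positive control for full effect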
Starred values were filed as active, the others as inactive; . = no result shown. A selection: hits, their analogues and other compounds. The true share with any hit is near 22%.

SMILES	Measles CPE	CYP2C19 act	CYP2C9 inh	CYP2C9 act	CYP2C19 inhib
CSc1nc2c(c(=O)[nH]1)C(c1ccncc1)C(C(=O)OC(C)C)=C(C)N2 (centres undefined)	18	0.1	47	0.5	89*
CCC(=O)Nc1cc(C(F)(F)F)ccc1N1CCOCC1	3	0.7	30	0.7	32
Cc1ccc(C(=O)OCc2ccc3c(c2)OCO3)cc1S(=O)(=O)N1CCCCC1	4	0.2	95*	0	79*
CCOC(=O)c1c(NC(=O)c2ccccc2C)sc2c1CC(C)(C)OC2	7	0.5	77*	0.2	47
O=C(COC(=O)CNC(=O)C1CCCCC1)Nc1ccc2ccccc2c1	19	0.3	36	0.6	69*
CN(C(=O)Cc1noc2ccccc12)c1ccccc1	18	.	.	.	.
Cc1ccc(CCNC(=O)C2CCCN(S(=O)(=O)c3cnc[nH]3)C2)cc1 (centres undefined)	20	0.1	78*	0.2	87*
O=C(Nc1cccc2ccccc12)/C(Cl)=C/c1ccccc1	13	1	-199	3*	4
COc1ccc(C)cc1S(=O)(=O)N(CC(=O)O)c1ccc(F)cc1	9	1	28	0.7	0
CCN(CC)C(=O)C1CCN(S(=O)(=O)c2cccc3nonc23)CC1	1	0.3	-70	1.7	65*
O=C(CSc1nnnn1-c1ccccc1)c1cc2ccccc2oc1=O	17	0.6	60*	0.4	40
O=C(CN1CCN(S(=O)(=O)c2ccc(F)cc2)CC1)Nc1ccc(Cl)c(C(F)(F)F)c1	2	0.9	18	0.8	14
CC(C)CNC(=O)NC(=O)COc1ccc(C=O)cc1	2	0.1	83*	0.2	95*
N#Cc1nc(Cc2cccc3ccccc23)oc1NCCCn1ccnc1	23	0	97*	0	98*
Cc1ccc(C(C(=O)NCC2CCCO2)N(Cc2ccccc2F)C(=O)Cn2nnc(-c3cccs3)n2)cc1 (centres undefined)	9	0.7	52*	0.5	33
CC(C)NS(=O)(=O)c1ccc(NC(=O)C(C)Oc2ccc(C(=O)c3ccccc3)cc2)cc1 (centres undefined)	11	.	.	.	.
COc1ccccc1C1CC(c2ccccc2)Nc2ncnn21 (centres undefined)	34	0.1	37	0.6	87*
Cc1ccc(S(=O)(=O)Nn2c(C)ccc2C)cc1	19	0.4	22	0.8	64*
COc1ccccc1-c1cc(-c2ccccc2)nc(SC(C(N)=O)c2ccccc2)c1C#N (centres undefined)	6	0.9	30	0.7	12
O=C(c1nnc(Cc2ccc(Cl)cc2)o1)N1CCc2ccccc2C1	4	.	.	.	.
CCOC(=O)N/N=C(\C)c1ccc(C)c([N+](=O)[O-])c1	7	.	.	.	.
COc1ccc(OC)c(C2CC(=O)N3CN(c4ccc(C)c(Cl)c4)CSC3=C2C#N)c1 (centres undefined)	4	0.5	96*	0	54*
O=C(Nc1ccc(NC(=O)C2CC2)nc1)c1cccnc1	3	1	15	0.8	5
O=C(NCC(c1cccnc1)N1CCOCC1)c1ccc2c(c1)OCO2 (centres undefined)	14	.	.	.	.
Nc1nc2n(n1)C(c1ccc(Cl)cc1)CC(c1ccc(F)cc1)N2 (centres undefined)	6	0.8	7	0.9	22
SMILES	Measles CPE	CYP2C19 act	CYP2C9 inh	CYP2C9 act	CYP2C19 inhib
CC(=O)NC(CCS(C)(=O)=O)C(=O)N1CCc2ccccc21 (centres undefined)	12	1.1	-10	1.1	-7
CCOc1ccc(NC(=O)Cn2nnc(C(=O)NCc3ccco3)c2N)cc1	8	1	7	0.9	0
CC(=O)c1cccc(S(=O)(=O)N2CCCC(c3nc(-c4ccc(C)o4)no3)C2)c1 (centres undefined)	15	0.6	30	0.7	38
CCS(=O)(=O)NCCc1csc(C)n1	49	1.1	-4	1	-8
O=C(c1ccc(CS(=O)(=O)c2ccc(Br)cc2)o1)N1CCOCC1	-1	1	-6	1.1	-4
COC(=O)c1cc(-c2ccccc2)sc1NC(=O)CN1C(=O)c2ccccc2C1=O	10	0.9	49	0.5	12
Cc1nc(-c2cccc(NS(C)(=O)=O)c2)cs1	7	1.1	-1	1	-11
COc1ccc(NC(=S)NCc2ccc3c(c2)cc(C)n3C)cc1	9	.	.	.	.
CCCCOc1cccc(C2C(C(=O)c3cccs3)=C(O)C(=O)N2Cc2cccnc2)c1 (centres undefined)	11	.	.	.	.
CCCCSc1nc2c(c(=O)[nH]c(=O)n2C)n1CCc1ccccc1	.	1	2	1	0
O=C1c2ccccc2-c2onc3ccc(NCc4ccco4)c1c23	20	0.4	88*	0.1	55*
CC(C)Oc1ccc(CNC(=S)N/N=C/c2cccnc2)cc1	12	0.8	32	0.7	18
COC(=O)c1ccc(CSc2nc3c(c(=O)n2-c2ccc(C)cc2)SCC3)o1	2	0.4	93*	0.1	65*
OC(Cn1cncn1)c1ccc(Cl)cc1 (centres undefined)	4	0	58*	0.4	95*
COc1ccccc1NC(=O)Cc1noc(CN(C)Cc2cccs2)n1	7	0.2	34	0.7	78*
O=C(CN1C(=O)c2ccccc2C1=O)Nc1sc2c(c1C(=O)NCc1ccco1)CCCC2	62*	0.8	82*	0.2	19
CCCCOc1ccc(C(=O)NCC2(c3ccc(OC)cc3)CCOCC2)cc1	17	.	.	.	.
Cc1cccc(NC(=O)CSc2nnc(-c3ccccc3)n2N)c1C	5	0.5	47	0.5	55*
COc1cccc(CNC(=O)CCS(=O)(=O)c2cccs2)c1	3	0.5	17	0.8	53*
O=C(NCc1ccncc1)c1ccc(Cl)c(S(=O)(=O)N2CCOCC2)c1	5	0.3	82*	0.2	68*
O=C(/C=C/c1cccc(C(F)(F)F)c1)Nc1cccc(C(F)(F)F)c1	0	0.9	-187	2.9*	10
CC1=NN(c2ccc(C)c(C)c2)C(=O)C1C(c1cccc(O)c1)C1C(=O)N(c2ccc(C)c(C)c2)N=C1C (centres undefined)	18	0.8	61*	0.4	24
COC1CCCCC1Nc1ccc(C)c(C)c1 (centres undefined)	11	.	.	.	.
COc1ccc2c(c1)C(c1ccc([N+](=O)[O-])cc1)=NNC(c1ccco1)=N2	8	0.6	26	0.7	36
O=C(O)c1ccc(S(=O)(=O)Cc2ccccc2)cc1	2	1	1	1	-4
Cn1c(SCc2nc(-c3ccccc3)no2)nnc1-c1ccco1	3	0.7	14	0.9	30
C/C(=N\NC(=O)C1CC1(C)c1ccccc1)c1ccco1 (centres undefined)	71*	.	.	.	.
O=C(CSc1ncn[nH]1)NCCC(c1ccccc1)c1ccccc1	16	0.2	65*	0.3	83*
CN(C(=O)C1CCCO1)c1nnc(-c2ccncc2)s1 (centres undefined)	4	0	14	0.9	98*
COc1cccc(-c2nnc3sc(-c4ccc(C)cc4)nn23)c1	3	0.9	28	0.7	13
